Source: PubChem BioAssay (NCI)
This is part of a sample that, as a whole, favours compounds with a hit. Of some 83,000 tested, about 20% had one in any assay.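 48-hour exposure, single concentration, 96-well plates; percent growth endpoint where 0 means no net growth. Active: below 10.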 A number with no mark means an inactive call. Activity calls are given as the source filed them.

Experiments:
Assay in all cases: NCI-60 one-dose screen, 48 h (100 = growth as untreated, 0 = no growth, -100 = all killed)
[1] = test system: NCI-H23 lung; settings: 10 µM unless noted
[2] = test system: NCI-H226 lung; settings: 10 µM unless noted
[3] = test system: NCI-H322M lung; settings: 10 µM unless noted
[4] = test system: HOP-62 NSCLC; settings: 10 µM unless noted
[5] = test system: NCI-H460 lung; settings: 10 µM unless noted
[6] = test system: HOP-92 NSCLC; settings: 10 µM unless noted
[7] = test system: NCI-H522 lung; settings: 10 µM unless noted
[8] = test system: A549/ATCC NSCLC; settings: 10 µM unless noted
[9] = test system: 786-0 renal; settings: 10 µM unless noted
[10] = test system: COLO 205 colon; settings: 10 µM unless noted
[11] = test system: DU-145 prostate; settings: 10 µM unless noted
[12] = test system: MALME-3M melanoma; settings: 10 µM unless noted
[13] = test system: MDA-MB-231 breast; settings: 10 µM unless noted
[14] = test system: RXF 393 renal; settings: 10 µM unless noted
[15] = test system: SF-268 CNS; settings: 10 µM unless noted
[16] = test system: SF-295 CNS; settings: 10 µM unless noted
[17] = test system: SF-539 CNS; settings: 10 µM unless noted
[18] = test system: UACC-257 melanoma; settings: 10 µM
[19] = test system: M14 melanoma; settings: 10 µM unless noted

Structure (SMILES)	growth [1]	growth [2]	growth [3]	growth [4]	growth [5]	growth [6]	growth [7]	growth [8]	growth [9]	growth [10]	growth [11]	growth [12]	growth [13]	growth [14]	growth [15]	growth [16] [%]	growth [17]	growth [18]	growth [19]
C=CCn1c(SCC(=O)Nc2cccc(C(=O)/C=C/c3ccc(OC)c(OC)c3)c2)nc2ccccc2c1=O	93.2%	83.7%	87.8%	103%	91.7%	84.6%	83.6%	89.1%	100%	116%	95.2%	84.7%	89.7%	87.9%	89.1%	104	90.3%	108%	114%
COc1cc2c3c(n(CCCNC4CCCCC4)c(=O)c2cc1OC)-c1cc2c(cc1C3=O)OCO2	-51.7% (active)	82.5%	-80.3% (active)	-78.9% (active)	-80.1% (active)	91.5%	-60.5% (active)	-87.5% (active)	-82.8% (active)	-79.2% (active)	-68.4% (active)	-46.9% (active)	-78.1% (active)	76.6%	70.1%	66.1	-85.5% (active)	96.9%	33%
Cn1cc(-c2nn3cc(-c4cccnc4)nc3s2)c2ccccc21	30.1%	30.2%	55.3%	39.1%	9.94% (active)	26.1%	-12.9% (active)	44%	59.7%	-2.12% (active)	58.3%	22.5%	31.7%	54.3%	66.7%	40.7	26.5%	–	14.5%
CS(=O)(=O)c1ccc2c(c1)c1c(n2C(=O)c2ccc(Cl)cc2)CCCC1	45%	60.9%	43.8%	43.1%	12.3%	35%	-44.2% (active)	50.6%	43.6%	-1.12% (active)	36%	43.7%	39.9%	-12.1% (active)	62.1%	22.5	1.96% (active)	56.8%	28.8%
C=C1C(=O)O[C@@H]2C[C@@H](C)CCC(=O)[C@](C)(OC(C)=O)C[C@H](OC(=O)/C(C)=C\C)[C@@H]12	70.6%	104%	102%	105%	97.3%	80%	11.8%	87.7%	90.8%	28.6%	37.2%	85.5%	50.4%	51.3%	96.1%	97.5	72.3%	73.4%	82.4%
COC(=O)c1nc(-c2ccc(C)cc2)oc1S(=O)(=O)N1CCN(c2oc(-c3ccccc3)nc2C#N)CC1	102%	101%	103%	112%	103%	106%	92.2%	102%	102%	107%	104%	98.6%	102%	109%	98%	103	98.6%	111%	74%
C=C(C)C(=O)O[C@H]1C[C@@]2(C)OC(=CC2=O)/C(CO)=C\[C@H]2OC(=O)C(=C)[C@H]12	-35.2% (active)	-39.3% (active)	87.6%	58.9%	12.5%	-61.4% (active)	-68.3% (active)	65.7%	-66.5% (active)	-72.9% (active)	-25.2% (active)	-68.8% (active)	-54% (active)	-67.6% (active)	-13.8% (active)	32.6	-82.9% (active)	-34% (active)	-34% (active)
COc1ccc2c(C3=C(c4cn(C)c5ccccc45)C(=O)NC3=O)coc2c1	34.8%	20.3%	58.4%	45.3%	9.16% (active)	25.3%	-29.5% (active)	38.7%	44.9%	1.81% (active)	31.1%	97.1%	30.4%	-10.2% (active)	67.6%	36.3	1.16% (active)	–	36.9%
